# Only some compounds are listed: those with a hit (about 1.9% of all), similar ones and a draw of the others.
# RecA splice inh: Mtb RecA intein splicing inhibitors, primary screen, biochemical, fluorescence, HTS; Protein RecA (Mycobacterium tuberculosis (strain ATCC 25618 / H37Rv)), P9WHJ3; cell-free RecA intein splicing; inhibition, % (concentration not given with the values); actives 0.75% (n = 290,000); AID 2221, 2009; in the data active = inhibition above about 30%; inconclusive = no clear call, values can overlap the other calls;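 note: 0% = vehicle wells and 100% = reference inhibitor control wells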
# Target sequence (P9WHJ3 whole entry, looked up, canonical isoform): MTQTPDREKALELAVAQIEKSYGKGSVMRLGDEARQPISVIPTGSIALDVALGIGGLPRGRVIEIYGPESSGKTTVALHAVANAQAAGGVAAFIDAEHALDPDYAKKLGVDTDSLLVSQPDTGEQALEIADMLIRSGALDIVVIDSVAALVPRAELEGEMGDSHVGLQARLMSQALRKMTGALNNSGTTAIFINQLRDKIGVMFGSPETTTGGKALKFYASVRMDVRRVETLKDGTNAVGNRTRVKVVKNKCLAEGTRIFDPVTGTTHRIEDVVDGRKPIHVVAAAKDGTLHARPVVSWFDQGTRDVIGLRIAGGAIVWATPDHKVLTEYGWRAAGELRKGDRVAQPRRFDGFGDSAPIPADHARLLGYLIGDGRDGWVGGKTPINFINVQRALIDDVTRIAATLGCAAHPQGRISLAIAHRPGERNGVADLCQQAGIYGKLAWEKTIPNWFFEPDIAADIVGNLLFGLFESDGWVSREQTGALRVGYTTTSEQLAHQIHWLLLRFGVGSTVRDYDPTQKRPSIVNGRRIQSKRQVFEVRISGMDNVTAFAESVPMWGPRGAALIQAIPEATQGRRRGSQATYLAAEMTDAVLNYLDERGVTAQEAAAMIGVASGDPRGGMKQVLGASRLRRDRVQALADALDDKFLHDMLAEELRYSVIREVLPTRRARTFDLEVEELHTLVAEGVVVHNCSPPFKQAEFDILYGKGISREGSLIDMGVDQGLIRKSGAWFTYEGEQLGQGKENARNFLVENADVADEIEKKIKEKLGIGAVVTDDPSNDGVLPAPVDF
# PrPC TRFRET: inhibitors of human cell surface prion protein PrPC, primary screen, cell-based, TR-FRET; AID 720596, 2013; actives 0.43% (n = 370,000); inhibition, % at 13.8 µM; Major prion protein (Homo sapiens), P04156; TR-FRET read-out; in the data active = inhibition above about 24%; note: 0% = median of the test wells and 100% = reference compound wells
# PfHsp40 yeast: rescue of yeast from PfHsp40 toxicity, primary screen, S. cerevisiae, ATP luminescence; S. cerevisiae expressing PfHsp40, growth rescue; growth rescue, % at 12.5 µM; actives 0.68% (n = 340,000); in the data active = growth rescue above about 28%, passing the limit was not always enough; inconclusive = no clear call, values can overlap the other calls;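 note: yeast W303a lacking pdr1 and pdr3 grown in galactose medium; growth measured after three days at 30 °C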
# PriA SSB inh: inhibitors of Klebsiella pneumoniae PriA binding to SSB C-terminal tail, primary screen, biochemical, AlphaScreen; AlphaScreen SSBct-PriA binding, biotinylated peptide; inhibition, % at 33 µM; actives 0.6% (n = 430,000); in the data active = inhibition mostly above about 37%, no sharp cut-off; inactive = mostly below about 20%;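 note: plate controls were negative control peptide for no effect and reference peptide for full effect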
# BJeLR viability: MLPCN primary cell-based screen for lethality selective to Ras in HRASV12 cells. actives 0.17% (n = 300,000). BJeLR (HRASV12) viability, CellTiter-Glo ATP luminescence, 48 h. inhibition, % (test concentration not listed); in the data active = inhibition above about 50%; inconclusive = no clear call, values can overlap the other calls
# PrP 5UTR inh: inhibition of PrP 5' UTR reporter expression; cell-based PrP 5' UTR mRNA reporter, plate reader; inhibition, % (concentration not given with the values); actives 0.35% (n = 340,000); in the data active = inhibition above about 52%; note: 0 = median of the neutral control wells
# PrP UTR cherry: prion 5' UTR mRNA inhibition, cherry-pick retest; inhibition, % at 2.5 µM; shares compounds with PrP 5UTR inh; cell-based prion protein 5' UTR reporter, plate reader; actives 48% (n = 1,100); in the data active = inhibition above about 54%; inconclusive = no clear call, values can overlap the other calls
# * marks the source's active call; other numbers are inactive results; i = inactive; ? = inconclusive; . = not tested or not shown.
SMILES,RecA splice inh,PrPC TRFRET,PfHsp40 yeast,PriA SSB inh,BJeLR viability,PrP 5UTR inh,PrP UTR cherry
O=C(CSc1nnc(-c2ccccc2)o1)Nc1ccccc1F,1.8,-3.5,0.0,-6.5,45.6,60.0*,58.7*
S=c1[nH]cc(Oc2ccc(Cl)cc2Cl)c(=S)[nH]1,.,22.0,.,9.6,.,.,.
O=C(c1ccc2nsnc2c1)N(CCc1cccs1)Cc1ccoc1,.,.,.,-1.0,.,.,.
CC(C)c1nnc(C2CCN(C(=O)Cn3ccc4ccccc43)CC2)o1,.,.,.,-16.0,.,.,.
CC1=CC2OC3CC4OC(=O)C=CC=CC(=O)OCCC(C)C(O)C(=O)OCC2(CC1O)C4(C)C31CO1 (stereo unspecified),.,.,.,.,.,93.6*,97.0*
CS(=O)(=O)N1CCN(c2ncnc3c2cnn3-c2ccccc2)CC1,2.0,-0.3,0.0,-1.8,-6.3,55.3*,-28.0
O=C1c2ccccc2-c2nnc(-c3ccc(F)cc3)cc21,.,-2.5,2.1,-13.0,4.2,7.3,.
CCn1c(C)nc2cc(-c3nc4n(n3)Cc3ccccc3-4)ccc21,-0.2,.,-3.6,2.4,62.8*,94.2*,95.6*
CCOC(=O)c1sc(-c2cccc(C(F)(F)F)c2)nc1O,-175.7,-10.8,0.3,-13.9,8.0,-17.4,.
O=C(CSc1nnc(-c2ccc(Br)cc2)o1)Nc1cccc(C(=O)O)c1,1.7,7.9,0.4,-8.3,0.9,71.4*,79.6*
COc1ccc(OCC(O)CSc2ccccn2)c(C(C)(C)C)c1 (stereo unspecified),.,.,.,-20.0,.,.,.
O=C(Nc1nnc(-c2ccc3c(c2)OCCO3)o1)c1ccc2ncsc2c1,.,.,.,10.0,.,.,.
O=C(c1cnn2ccccc12)N1CCCc2ccccc21,1.8,4.5,0.3,-10.5,-5.5,60.4*,31.9
O=C(NCC1CCCCC1)c1ccc(F)c(S(=O)(=O)N2CCOCC2)c1,.,10.5,7.5,2.6,.,-27.4,.
OCC1OC(Oc2c[nH]c3ccccc23)C(O)C(O)C1O (stereo unspecified),13.5,-5.6,0.6,-24.2,4.4,67.9*,-21.7
O=C(CC(Nc1ccc(Cl)cc1Cl)C(=O)O)c1ccccc1 (stereo unspecified),-3.0,-6.2,2.3,-20.1,-7.0,62.9*,16.1
CC1CN(C(=O)CCC(=O)NCc2ccc(Cl)cc2)c2ccccc2S1 (stereo unspecified),0.2,13.6,1.4,-8.9,-5.1,62.9*,-13.2
NC(=O)CC(NC(=O)Cc1cccc2ccccc12)c1ccc(NCc2ccc(F)cc2)c([N+](=O)[O-])c1 (stereo unspecified),1.8,-7.5,1.7,-5.2,2.3,74.7*,-27.5
O=c1cc2c(nn1Cc1ccc(Cl)cc1)-c1ccccc1CC2,3.7,7.2,5.1,-21.3,-14.1,-1.0,.
COc1ccc(-n2ncc3c(N4CCCCC4)ncnc32)cc1,3.3,.,-1.8,-8.2,21.1,86.0*,78.5*
COc1ccc2c(c1)/C(=C/c1cc(OC)c(OC)c(OC)c1)C(=O)N2,.,1.6,-2.3,-2.2,.,64.2*,73.1*
COc1ccc(OC)c(C2C=C(c3ccc(C)c(C)c3)Nc3nnnn32)c1 (stereo unspecified),10.4,2.5,-0.5,-27.9,31.0,68.7*,3.1
Cc1cn2nnc(C(=O)Nc3nccs3)c2c(=O)[nH]1,.,.,.,-15.0,.,.,.
CC(=NNc1ccc2ccccc2n1)c1ccccc1O,.,3.4,-1.6,-6.0,.,66.7*,47.0
Clc1ccc(-n2ncc3c(N4CCCCCC4)ncnc32)cc1,2.6,-10.1,-0.3,-8.3,22.0,79.4*,69.8*
Cc1ccsc1[C@@H](O)CNC(=O)COc1ccccc1,.,.,.,-12.0,.,.,.
CCN(CC)c1ccc(C=Nn2c(C)nc3ccccc3c2=O)cc1,.,.,.,1.2,.,.,.
COC1C(C)OC(OC2CC(C)(O)Cc3cc4c(c(O)c32)C(=O)c2c(O)cc3c(c2C4=O)OC2OC3(C)C(O)C(N(C)C)C2O)C(OC)C1(C)OC (stereo unspecified),.,-30.6,5.2,8.5,.,89.7*,80.8*

# Screening data: PubChem BioAssay, several laboratories
